Assay results reported in PubChem BioAssay (NCI).
About 79,000 compounds went through this panel and 15% of them were active in at least one assay; those are over-represented in the sample as a whole. Cut-off read from the data, not from the text of the source: active = growth inhibition above about 70%; inactive = the rest. Where a SMILES comes first, the peptide text is derived from it. The star is where a group is joined. Boc = CC(C)(C)OC(=O)*

Key:
[1] = NCI Yeast Anticancer Drug Screen. Data for the rad50 strain (AID 155);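 note: 0% = growth of vehicle-only cultures of the same strain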; conditions: S. cerevisiae rad50 strain growth inhibition; at 50.0 µM; active compounds read high
Procedure, shortened: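 Growth of the mutant yeast was measured after compound exposure and referenced to vehicle-treated cultures.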

[2] = NCI Yeast Anticancer Drug Screen. Data for the mec2-1 strain (AID 157); conditions: S. cerevisiae mec2-1 strain, at 50.0 µM, active compounds read high
Procedure, shortened: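 Compounds were applied to mec2-1 yeast cells. Their growth was then compared with that of vehicle-treated cultures to give growth inhibition.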

[3] = NCI Yeast Anticancer Drug Screen. Data for the sgs1 mgt1 strain (AID 161);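 note: 0% = growth of cultures given vehicle only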; conditions: S. cerevisiae sgs1 mgt1 strain, at 50.0 µM, active compounds read high
Procedure, shortened: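 Yeast cells carrying a defined DNA-repair defect were exposed to test compounds. Growth inhibition was measured relative to vehicle-treated controls.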

[4] = NCI Yeast Anticancer Drug Screen. Data for the cln2 rad14 strain (AID 165);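 note: 0% = growth equal to vehicle treated cultures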; conditions: S. cerevisiae cln2 rad14 strain, at 50.0 µM, active compounds read high
Procedure, shortened: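 Strain: cln2 rad14 yeast, altered in cell cycle control and DNA damage repair. Read-out: growth inhibition vs vehicle.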

[5] = NCI Yeast Anticancer Drug Screen. Data for the bub3 strain (AID 167); conditions: S. cerevisiae bub3 mutant strain, at 50.0 µM, active compounds read high
Procedure, shortened: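 Whole-cell yeast assay. The mutant strain was incubated with compounds, and growth inhibition was determined by comparison with vehicle-treated cells.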

[6] = NCI Yeast Anticancer Drug Screen. Data for the mlh1 rad18 strain (AID 175); conditions: S. cerevisiae mlh1 rad18 strain growth inhibition; at 50.0 µM; active compounds read high
Procedure, shortened: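 A repair-deficient yeast strain is exposed to test compound, and growth is scored relative to vehicle-treated controls.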

Measured: growth inhibition

C[N+]1(C)CCC[N+](C)(C)CC1
inactive: [1] -15.9% | [2] -7.75% | [3] 3.9% | [4] 16.2% | [5] 20.9% | [6] 6.4%

COc1ccc2nccc(SCC(=O)O)c2c1
inactive: [1] -5.25% | [2] 8.25% | [3] -29.6% | [4] 18.9% | [5] 37% | [6] 1.85%

N#Cc1cc2ccccc2n(Cc2ccccc2)c1=O
inactive: [1] -8.85% | [2] -9.9% | [3] -9.4% | [4] 7.85% | [5] 3.75% | [6] -9.55%

Cc1cnc(Sc2ncccc2[N+](=O)[O-])nc1
inactive: [1] 33% | [2] 5.75% | [3] 22.8% | [4] 25.6% | [5] -3.1% | [6] 6.7%

NS(=O)(=O)/C=C(\Cl)c1ccccc1
inactive: [1] 1.7% | [2] 2.15% | [3] 2.95% | [4] -16.6% | [5] 12.2% | [6] -0.55%

CCNc1ccc(-c2ccc(NCC)cc2)cc1
inactive: [1] 31.6% | [2] -14% | [3] 26% | [4] 3.2% | [5] -1.45% | [6] 36.9%

CCCCCCCCCCCCCC/C=N/Nc1ccc([N+](=O)[O-])cc1[N+](=O)[O-]
inactive: [1] 21.3% | [2] 24% | [3] 13.5% | [4] 6.25% | [5] -2% | [6] 22.8%

Cc1ccc2c(c1)C(OC(=O)Nc1ccccc1)CCC2 (configuration not stated)
inactive: [1] 18.1% | [2] 2% | [3] 3.5% | [4] 6.05% | [5] 38% | [6] 5.1%

Cc1c(-c2nnc(-c3ccccc3)o2)c(=O)n(-c2ccccc2)n1C
inactive: [1] -7.3% | [2] -6.6% | [3] -30.2% | [4] -27.1% | [5] -26.1% | [6] -21.6%

CC(=O)CC(SCCSCCSC(CC(C)=O)c1ccccc1)c1ccccc1 (configuration not stated)
inactive: [1] 6.9% | [2] -3.65% | [3] 5.05% | [4] 17.1% | [5] 3.95% | [6] 14.7%

CC(=O)OC1CC2C=CC1C2 (configuration not stated)
inactive: [1] -3.55% | [2] -3.8% | [3] 3.6% | [4] 1.65% | [5] 15.4% | [6] -7.7%

CC1(C)OC(=O)ON(Cc2ccccc2)C1=O
inactive: [1] -4.45% | [2] -2.85% | [3] 2.2% | [4] 2.35% | [5] 3.3% | [6] -13.4%

CCOC(=O)C1CNCCC1=O (configuration not stated)
inactive: [1] -5.25% | [2] -20.9% | [3] -4.15% | [4] -1.4% | [5] -11.2% | [6] -8.95%

COc1ccc(N=Nc2c(C)c(C#N)c(=S)n(C3OC(CO)C(O)C(O)C3O)c2C)cc1 (configuration not stated)
inactive: [1] 16.1% | [2] 14.1% | [3] 46.6% | [4] 7.9% | [5] 28.1% | [6] 21.7%

O=C(Nc1cccc2ccccc12)OCC1CC1
inactive: [1] -4% | [2] 22.8% | [3] -4.55% | [4] -6.2% | [5] -34.9% | [6] -4.4%

CC(C)C/C(=N\NC(N)=O)C1=CCCCC1
inactive: [1] 10.8% | [2] 4.2% | [3] -1.15% | [4] -40.5% | [5] -0.1% | [6] 11.7%

CCCCCCCCCCCCn1[nH]c(C)c(C(=S)SCCCCCCCC)c1=O
inactive: [1] -7.2% | [2] 1.05% | [3] -0.9% | [4] 1.45% | [5] 3% | [6] 7.3%

O=C(CSc1nnc(-c2ccc(N=Cc3ccc(Cl)cc3)cc2)o1)Nc1ccc([N+](=O)[O-])cc1
inactive: [1] 14.7% | [2] -7.65% | [3] 14.7% | [4] -53.8% | [5] -11.3% | [6] 14.9%

S=C(S)NC1CCN(Cc2ccccc2)CC1
inactive: [1] 56.4% | [2] 30.6% | [3] 49% | [4] 48% | [5] 61.5% | [6] 26.1%

O=C(O)c1ccc(C2=Cc3cc(Cl)ccc3OC2)cc1
inactive: [1] 19.6% | [2] -5.1% | [3] -19.4% | [4] 26.2% | [5] -15.1% | [6] -11.1%

COC(=O)C(Cc1c[nH]c2ccccc12)NC(=O)C(Cc1c[nH]c2ccccc12)NC(=O)C(Cc1c[nH]c2ccccc12)NC(=O)OC(C)(C)C (stereo not drawn) (Boc-Trp-Trp-Trp-OMe; configuration not given here)
inactive: [1] -22.9% | [2] -16.6% | [3] -2.45% | [4] 10% | [5] -3.6% | [6] 1.5%

N#C/C(=C\c1ccc(Cl)cc1)C(=O)N/N=C/c1ccc(Cl)cc1
inactive: [1] 24.6% | [2] 27.1% | [3] 33% | [4] 1.35% | [5] 5.75% | [6] 27.9%

COc1ccc2c(c1)C(Cc1ccc(Oc3cc(CC4c5cc(OC)ccc5CC[N+]4(C)C)ccc3OC)cc1)[N+](C)(C)CC2 (configuration not stated)
inactive: [1] -5.9% | [2] 2.75% | [3] -7.45% | [4] -9.55% | [5] -6.5% | [6] -12.2%

O=C(Nc1cccc2ccccc12)OCCBr
inactive: [1] 6.85% | [2] -9.95% | [3] 3.25% | [4] 7% | [5] -10.2% | [6] -7.4%

CCN(CC)Cc1cc(Nc2ncnc3sc(C)c(C)c23)ccc1O
inactive: [1] 9.05% | [2] 9.95% | [3] 1.3% | [4] -13.2% | [5] -10.3% | [6] -15.7%

CC(=O)Nc1cc2cc(Br)ccc2oc1=O
inactive: [1] 28.9% | [2] 33.4% | [3] 18.9% | [4] 40% | [5] 50.1% | [6] 36.3%

Cc1ccc(C2[C@H]3C(=O)N(c4ccc(Cc5ccc(N6C(=O)[C@@H]7ON(c8ccccc8)C(c8ccc(C)cc8)[C@@H]7C6=O)cc5)cc4)C(=O)[C@H]3ON2c2ccccc2)cc1 (some centres not stated)
inactive: [1] -23.9% | [2] -17.9% | [3] -8.1% | [4] 26.9% | [5] -5.75% | [6] -10.8%

CCOC(=O)CCCCCC(C(=O)OCC)c1nc2ccccc2[nH]c1=O (configuration not stated)
inactive: [1] -14.4% | [2] 0.4% | [3] 10.9% | [4] -5.1% | [5] 11.1% | [6] 8.55%

NC(CC(=O)Nc1ccc(Cl)cc1)=Nc1ccccc1
inactive: [1] -28.6% | [2] -12.9% | [3] -11.2% | [4] -10.3% | [5] -14.4% | [6] -18.9%

S=C1NC(c2ccccc2)Nc2ccccc21 (configuration not stated)
inactive: [1] 6.5% | [2] 15.9% | [3] -5.5% | [4] -40.3% | [5] -12.9% | [6] 3.75%

CC1=CC2=NCC(O)CN2C=C1 (configuration not stated)
inactive: [1] -4.2% | [2] 28.6% | [3] 9.25% | [4] 12.8% | [5] 14.4% | [6] 2.2%

COC(=O)c1c([N+](=O)[O-])ncn1C1CC(OC(C)=O)C(COC(C)=O)O1 (configuration not stated)
inactive: [1] 15.2% | [2] -4.9% | [3] -1.9% | [4] -30.8% | [5] -17.7% | [6] 5.25%

C=C1C(C(=O)O)C1C(=O)O (configuration not stated)
inactive: [1] 4.2% | [2] -11.8% | [3] 20.4% | [4] 3.6% | [5] 2.9% | [6] -2.25%

CC(=O)c1cc([N+](=O)[O-])c(O)c([N+](=O)[O-])c1O
inactive: [1] 20.4% | [2] -2.2% | [3] -14.6% | [4] 12.2% | [5] 7.8% | [6] 8.65%

O=C(O)CCCc1ccccc1[N+](=O)[O-]
inactive: [1] -16.7% | [2] -41.8% | [3] -6.4% | [4] -2.35% | [5] -18.9% | [6] -19.8%

CC(=O)c1c(C)c([N+](=O)[O-])c(C)c([N+](=O)[O-])c1C
inactive: [1] 2.1% | [2] 11.9% | [3] -8.9% | [4] -94.8% | [5] 23.4% | [6] 7.3%

COc1cc(CN2CCN(CCO)CC2)c(O)c(CN2CCN(CCO)CC2)c1
inactive: [1] -2% | [2] 1.55% | [3] -23.4% | [4] -6.9% | [5] -5.45% | [6] 6.9%
